# Laboratory results reported in PubChem BioAssay (Tox21).
# Inconclusive results are not listed. Entries that show only a call come without a potency. Calls of active or inactive are those of the source. Calls come from the whole dose curve; as a rule, active = well fitted inhibition curve with a large enough effect in the repeat runs; inconclusive = weak or mixed curves; inactive = no such curve, though single readings can be large or run the other way.
# Biological target: Cytochrome P450 1A2 (Homo sapiens) (UniProt P05177)
# Sequence (P05177 whole entry, looked up): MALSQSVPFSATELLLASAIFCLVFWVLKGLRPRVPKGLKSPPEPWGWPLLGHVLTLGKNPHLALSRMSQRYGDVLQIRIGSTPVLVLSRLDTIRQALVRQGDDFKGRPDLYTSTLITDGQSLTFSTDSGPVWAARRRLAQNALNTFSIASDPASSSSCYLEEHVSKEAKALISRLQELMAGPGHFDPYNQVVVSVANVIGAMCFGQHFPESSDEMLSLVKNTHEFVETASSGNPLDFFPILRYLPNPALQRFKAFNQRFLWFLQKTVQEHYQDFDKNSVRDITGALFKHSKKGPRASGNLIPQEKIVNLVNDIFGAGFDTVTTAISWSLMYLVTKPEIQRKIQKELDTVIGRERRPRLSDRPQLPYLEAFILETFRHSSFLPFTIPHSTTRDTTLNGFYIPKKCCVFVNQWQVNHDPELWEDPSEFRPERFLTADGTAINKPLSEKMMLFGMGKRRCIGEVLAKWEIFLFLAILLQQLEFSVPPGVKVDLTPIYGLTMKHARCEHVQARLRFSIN
# Assay: Cytochrome P450 Family 1 Subfamily A Member 2 (CYP1A2) small molecule antagonists: luciferase reporter qHTS assay (AID 1671199); note: nearly all actives have a fitted effect of over 50% in size
# Details: P450-Glo CYP1A2 enzyme, luciferin luminescence, 1 h; series mostly up to 115 µM
# Method in brief: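 Enzymatic CYP1A2 assay, human, luminescent: 10 min compound–enzyme–substrate preincubation, 1 h NADPH-dependent turnover, 20 min detection step, room temperature throughout. Reduced light indicates lower CYP1A2 activity.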
# Potency is the fitted concentration of half-maximal effect.
row,SMILES,Potency
1,CN(C)C(=O)COC(=O)Cc1ccc(OC(=O)c2ccc(N=C(N)N)cc2)cc1,inactive
2,Nc1ccc(NCCO)c([N+](=O)[O-])c1,31.7 µM (active)
3,CC1=Nc2ccccc2C1(C)C,63.4 µM (active)
4,CCCCCCCC,inactive
5,CC(CO)Oc1ccccc1 (configuration not stated),inactive
6,CC(=O)CC(=O)Nc1ccc(S(=O)(=O)O)cc1,inactive
7,COC1=C(OC)C(=O)C(CCCCCCCCCCO)=C(C)C1=O,15.5 µM (active)
8,CC(=O)[C@H]1CC[C@H]2[C@@H]3CCC4=CC(=O)CC[C@]4(C)[C@H]3CC[C@]12C,31.7 µM (active)
9,Oc1ccccc1O,inactive
10,CC1(C)CCC[C@]2(C)[C@H]3CCO[C@]3(C)CC[C@@H]12,inactive
11,Cc1ccc(-c2ccccc2)cc1,inactive
12,OC12N=C(c3ccccc3)SC1Cc1cc(Cl)ccc12 (configuration not stated),1.78 µM (active)
13,CCn1c2ccccc2c2cc([N+](=O)[O-])ccc21,1.12 µM (active)
14,O=C(/C=C/c1ccccc1)OC/C=C/c1ccccc1,28.3 µM (active)
15,NC(=S)NC(N)=S,35.6 µM (active)
16,Clc1nnc(Cl)c2ccccc12,11.2 µM (active)
17,CC1(C)CCC[C@]2(C)[C@H]3CC(=O)O[C@]3(C)CC[C@@H]12,44.8 µM (active)
18,Cc1cc(C(C#N)c2ccc(Cl)cc2)c(Cl)cc1NC(=O)c1cc(I)cc(I)c1O (configuration not stated),inactive
19,CCCC(=O)OCCc1ccccc1,inactive
20,Cc1cc(-n2nc3ccc(Cl)cc3n2)c(O)c(C(C)(C)C)c1,inactive
21,CCCNCCC,inactive
22,O=C(O)c1cccc(C(F)(F)F)c1,inactive
